# Bioassay records (PubChem)
# CYP2C19 inh – inhibitors of human CYP2C19; P33261; CYP2C19 Supersomes, luciferin-H EGE luminescence, 30 min; inhibition, % at 5 µM; 21% of 96,000 active; AID 778;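 active means CYP2C19 inhibition above a set limit at 5 µM in the primary screen, cut at about 50% in these data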;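 further: plate controls were negative control wells for no effect and 2.5 mM tranylcypromine positive control for full effect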
# CYP2C19 activ – activators of human cytochrome P450 2C19. AID 1025. activation factor at 5 µM. P33261. 96,000 tested, under 10 active. recombinant CYP2C19, luciferin-H EGE luminescence; hits give high values; 0 = fully inhibited enzyme, 1 = untreated enzyme;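 active means activation factor of at least 2 at 5 µM in the primary screen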;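 further: 0 = wells with 2.5 mM tranylcypromine and 1 = vehicle-only wells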
# CYP2C9 inhib – blocks human cytochrome P450 2C9; P11712; inhibition, % at 5 µM; CYP2C9 Supersomes, luciferin-H conversion, luminescence; AID 777; 20% of 96,000 active;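 active means blocking of liver enzyme CYP2C9 beyond about 50% at 5 µM, limit read from the data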
# Target sequence (P11712 whole entry, looked up): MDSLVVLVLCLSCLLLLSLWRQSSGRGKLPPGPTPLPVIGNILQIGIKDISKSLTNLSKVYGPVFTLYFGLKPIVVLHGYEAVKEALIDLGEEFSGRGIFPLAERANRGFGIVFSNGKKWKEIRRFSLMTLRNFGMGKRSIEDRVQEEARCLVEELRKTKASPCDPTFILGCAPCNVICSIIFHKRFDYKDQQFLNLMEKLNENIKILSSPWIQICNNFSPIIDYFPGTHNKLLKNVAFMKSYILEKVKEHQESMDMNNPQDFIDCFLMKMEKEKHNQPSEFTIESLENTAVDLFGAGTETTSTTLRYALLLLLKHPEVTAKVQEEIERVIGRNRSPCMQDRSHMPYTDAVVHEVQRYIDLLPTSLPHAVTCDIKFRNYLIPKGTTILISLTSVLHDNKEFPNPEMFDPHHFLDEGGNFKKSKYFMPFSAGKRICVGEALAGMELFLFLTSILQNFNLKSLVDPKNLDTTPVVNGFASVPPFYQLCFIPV
# Measles CPE – protection of cells from measles virus. Measles virus-infected cells, CPE protection, absorbance. protection (pct of control), % at 4 µM. 1.5% of 140,000 active. AID 841; in the data active means protection mostly above about 24%, no sharp cut-off; inactive means mostly below about 26%
# CYP2C9 activ – activators of human CYP2C9 | activation factor at 5 µM | recombinant CYP2C9, luciferin-H conversion, luminescence; hits give high values; factor 1 = untreated enzyme, 0 = blocked | 1.4% of 96,000 active;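 active means activation factor of 2 or more for CYP2C9 at a 5 µM dose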;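 further: 0 = sulfaphenazole-blocked wells and 1 = vehicle-only wells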
# * = called active by the depositor; · = not tested or not shown. Shown are actives, neighbours in structure and some others; about 22% of the full set was active somewhere.
SMILES,CYP2C19 inh,CYP2C19 activ,CYP2C9 inhib,Measles CPE,CYP2C9 activ
Cc1cc(C)n(C(=O)c2ccc(S(=O)(=O)NCC3CCCO3)cc2)n1 (stereo not drawn),32.9,0.7,58.5*,17.2,0.4
O=C(c1ccccc1)N1CCN(C2c3cccc4cccc(c34)C2NS(=O)(=O)c2ccccc2)CC1 (stereo not drawn),51.5*,0.5,74.7*,7.9,0.3
Cc1cccc(NC(=O)c2sc3nc(-c4ccccc4)cn3c2C)n1,54.8*,0.5,65.3*,6.0,0.3
Cc1onc(-c2c(F)cccc2Cl)c1C(=O)N1CCN(S(C)(=O)=O)CC1,-1.3,1,-22.0,3.9,1.2
N#Cc1nc(COc2ccc(Br)cc2)oc1N1CCN(Cc2ccccc2)CC1,17.3,0.8,55.6*,16.6,0.4
O=S(=O)(c1ccc(Br)cc1)n1c(Cc2ccccc2)nc2ccccc21,·,·,·,4.3,·
CSc1nnc2c3c4c(sc3nc(-n3nc(C)cc3C)n12)COC(C)(C)C4,12.0,0.9,47.0,2.6,0.5
O=S(=O)(Nc1ccc(C(F)(F)F)cc1)c1cnc[nH]1,98.8*,0,99.5*,13.9,0
Cc1ccc(C(N)=O)cc1S(=O)(=O)Nc1cccc(C)c1C,99.4*,0,34.7,18.9,0.7
CCC(C)C1C(C#N)=C(N)Oc2n[nH]c(-c3ccccc3)c21 (stereo not drawn),52.8*,0.5,15.8,0.5,0.8
Cc1ccc(C(=O)OCC(=O)N2CCc3ccccc32)cc1,9.9,0.9,2.5,5.5,1
COCCNC(=O)c1cc2c(=O)n3cccc(C)c3nc2n(Cc2ccncc2)c1=N,51.0*,0.5,39.0,11.3,0.6
Cc1ccc(N(C(=O)C2CCCO2)C2C=CS(=O)(=O)C2)cc1Cl (stereo not drawn),-13.3,1.1,-8.5,4.0,1.1
CCOc1ccc(C(=O)Nn2cnnc2)cc1,73.7*,0.3,76.2*,6.0,0.2
N#Cc1ccc(C(c2nnnn2C2CCCC2)N2CCC(Cc3ccccc3)CC2)cc1 (stereo not drawn),55.7*,0.4,25.7,8.2,0.7
Cc1cccc(N2CCN(C(=O)c3ccc(N4CCCC4=O)cc3)CC2)c1C,52.2*,0.5,70.1*,1.7,0.3
CS(=O)(=O)N(CC(=O)N1CCN(c2ccc(F)cc2)CC1)c1cccc(Cl)c1,37.1,0.6,-139.3,14.9,2.4*
Cc1cc(C(=O)CSc2ncccn2)c(C)n1-c1cccc(F)c1,·,·,·,7.7,·
O=C(COc1ccccc1)NNC(=O)c1cccs1,·,·,·,2.3,·
O=C(CCCCn1c(=O)[nH]c2ccccc2c1=O)N1CCN(c2cccc(C(F)(F)F)c2)CC1,62.4*,0.4,48.9,10.0,0.5
COc1ccc(C(=O)NNC(=O)C(NC(=O)c2ccccc2NC(=O)c2ccco2)C(C)C)cc1 (stereo not drawn),·,·,·,3.5,·
CC1(C)CC(NC(=O)CCC2CCCC2)CC(C)(C)N1,-4.2,1,13.2,8.5,0.9
Nc1nc2n(n1)C(c1cccc(Br)c1)CC(c1ccccc1)N2 (stereo not drawn),24.0,0.8,11.4,15.1,0.9
Cc1ccc(C(=O)N/C(=C\c2cccs2)C(=O)NCCCn2ccnc2)cc1C,48.0,0.5,54.1*,1.2,0.5
CC(NC(=O)Cn1cc2c(n1)CCCCC2)c1ccccc1 (stereo not drawn),-1.3,1,3.7,6.5,1
SMILES,CYP2C19 inh,CYP2C19 activ,CYP2C9 inhib,Measles CPE,CYP2C9 activ
COc1cccc(NC(=O)CSCC(=O)O)c1,11.9,0.9,12.0,-0.1,0.9
CCC(=O)N1CCN(c2ccc(NC(=O)c3cc4ccccc4o3)cc2)CC1,·,·,·,19.5,·
C[C@@H](O)[C@@H]1NC(=O)c2cc([N+](=O)[O-])cc(I)c2NCC[C@@H](C(N)=O)NC(=O)CNC1=O,·,·,·,8.6,·
C=Cn1ccnc1P(=S)(c1ccc2c(c1)c1ccccc1n2CC)c1nccn1C=C,1.8,1,27.4,15.9,0.7
Cc1ccc(N(CC(=O)N2CCc3ccccc32)C2=NC(=O)CS2)cc1,56.0*,0.4,67.4*,3.6,0.3
N#Cc1c(N)oc(-c2cccs2)c1-c1cccs1,15.8,0.8,22.3,13.4,0.8
Cc1ccc(S(=O)(=O)N2CCN(C(=O)CCC(=O)N3CCc4ccccc43)CC2)cc1,38.7,0.6,4.9,·,1
COCCNC(C(=O)Nc1cc(Cl)cc(Cl)c1)c1ccccc1 (stereo not drawn),53.6*,0.5,69.6*,14.3,0.3
CCC(C)c1ccc(NC(=O)C2CCN(c3ccc(C(F)(F)F)cn3)CC2)cc1 (stereo not drawn),·,·,·,5.4,·
NC(=O)SCC(=O)Nc1cccc(Cl)c1,42.7,0.6,18.5,5.0,0.8
CN1CCN(C2=C(Cl)C(=O)N(c3cccc(Cl)c3)C2=O)CC1,15.0,0.8,11.4,3.7,0.9
Cc1cccc(OCC(=O)Nc2ccc(S(=O)(=O)N3CCCC3)cc2)c1,21.3,0.8,47.1,20.4,0.5
Fc1ccc2[nH]c3c(N4CCN(c5ccccc5)CC4)ncnc3c2c1,-1.0,1,5.3,6.5,0.9
COc1ccc(C2C(C(N)=O)=C(C)Nc3nc(-c4cccc(Cl)c4)nn32)cc1OC (stereo not drawn),56.0*,0.4,40.6,7.3,0.6
COc1ccc(/C=C2\CCCC3C2=NN(C(=O)COC(=O)CNC(=O)c2ccccc2)C3c2ccc(OC)cc2)cc1 (stereo not drawn),22.7,0.8,73.5*,4.5,0.3
O=C(NC1CCCCCC1)C1CCCN(S(=O)(=O)c2cccs2)C1 (stereo not drawn),0.9,1,76.7*,16.6,0.2
COc1ccccc1NC(=O)CSc1nc2ccccc2c(=O)n1CCNC(C)=O,33.3,0.7,49.0,3.8,0.5
CCCCSc1nnc(-c2cc3c(C(F)(F)F)nn(C)c3s2)n1C,1.9,1,-99.4,8.4,2*
Cc1sc2ncnc(N/N=C/c3ccc(O)cc3)c2c1C,·,·,·,6.0,·
COc1ccc(/C=C/C(=O)Nc2cc(C(F)(F)F)ccc2Cl)cc1,8.7,0.9,-102.6,21.4,2*
O=C(c1nnc(-c2ccncc2)o1)c1ccccc1Cl,83.6*,0.2,38.4,15.7,0.6
Brc1ccc(OCCOc2cccc3cccnc23)cc1,·,·,·,3.0,·
COc1cc2[nH]c(=O)n(CCCCCC(=O)NCCc3c[nH]c4ccccc34)c(=O)c2cc1OC,63.5*,0.4,66.9*,19.9,0.3
CCC(=O)Nc1c(S(=O)(=O)c2ccccc2)c2nc3ccccc3nc2n1C(C)c1ccccc1 (stereo not drawn),·,·,·,21.4,·
N#Cc1nc(COc2ccc(F)cc2)oc1N1CCN(Cc2ccccc2)CC1,73.3*,0.3,92.6*,4.6,0.1
CN1CCN(c2nc(Nc3cccc(C(F)(F)F)c3)nc(N3CCOCC3)n2)CC1,27.5,0.7,5.7,19.6,0.9
CCN1CCN(/C=N/c2nc3c(s2)CCCC3)CC1,4.0,1,-12.9,25.2,1.1
O=C(CCC1CCCC1)N1CCN(C(=O)c2cccnc2)CC1,69.6*,0.3,0.6,27.0,1
Cc1ccnc(NC(=O)CSc2cc(=O)n(C)c3ccccc23)c1,-127.2,2.3*,-208.9,4.2,3.1*
